From PubChem BioAssay (NCI)
About 83,000 compounds went through this panel and 20% of them were active in at least one assay; those are over-represented in the sample as a whole.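 Assay: single dose, 48 h. Readout: percent growth (0 = no net growth; negative = cell death). Active: <10.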 Active and inactive are the calls of the source.

System: HL-60(TB) leukemia
Assay: NCI-60 one-dose screen, 48 h (100 = growth as untreated, 0 = no growth, -100 = all killed)
Conditions: 10 µM unless noted

| Compound | growth |
| --- | --- |
| O=C(Nc1ccc(-n2ccc3c(NC(=O)c4ccccc4)nccc32)cc1)c1cccc(C(F)(F)F)c1 | 16.8% (inactive) |
| CCC1CCc2nc3sc(C(=O)Nc4cccc(F)c4)c(N)c3cc2C1 (configuration not stated) | 23% (inactive) |
| C=C1C(=O)O[C@H]2[C@H]1CC/C(Cn1cc(CNC(=O)Cc3cn(C(=O)c4ccc(Cl)cc4)c4ccc(OC)cc34)nn1)=C\CC[C@@]1(C)O[C@@H]21 | -53.4% (active) |
| O=C1CN(CCN2CC(=O)N(Cc3ccccc3)C(=O)C2)CC(=O)N1Cc1ccccc1 | 97.7% (inactive) |
| CCOC(=O)c1ccc(NC(=O)Nc2nccs2)cc1 | -50.1% (active) |
| COc1ccc2nc(-n3nc(C)cc3C)c(-n3nc(C)cc3C)nc2c1 | 104% (inactive) |
| O=S(=O)(NCCNc1nccc(-c2c(-c3cccc(O)c3)nc3occn23)n1)c1cccc(F)c1 | 76.6% (inactive) |
| N#Cc1c(-c2cccc(Cl)c2)cc(-c2cccnc2)[nH]c1=O | 66.9% (inactive) |
| C=C(C)[C@@H]1CC=C2c3sc(-c4ccc(C)cc4)nc3C[C@@H](C)[C@]2(C)C1 | 102% (inactive) |
| C#CCOc1cccc(Nc2ncnc3c2ncn3C2CCN(C(=O)CCl)C2)c1 (configuration not stated) | -56.3% (active) |
| Cc1nc2c(nnn2-c2ccccc2)c2nc(-c3ccccc3)oc(=O)c12 | 109% (inactive) |
| N#Cc1ccc(Oc2ccc3ccc(=O)oc3c2)cc1 | 82.7% (inactive) |
| COc1ccc(C2=C(CN)C(O)NC(=NCC(=O)c3ccc4ccccc4c3)N2)cc1 (configuration not stated) | 97.9% (inactive) |
| CCN(CC)c1ccc(/C=N/NC(=O)C[N+](C)(C)C)cc1 | 35.5% (inactive) |
| CN1NC(c2ccccc2)NN(C)C1=O | 105% (inactive) |
| CCCn1ccnc1C(O)c1ccc(OCc2ccccc2)c(OC)c1 (configuration not stated) | 96.7% (inactive) |
| CN1/C(=C/C=C/c2n(Cc3ccc4ccccc4c3)c(Cl)c(Cl)[n+]2Cc2ccc3ccccc3c2)Oc2ccccc21 | 98.9% (inactive) |
| CSc1nc2ncnc(SC)c2[nH]1 | 118% (inactive) |
| O=C(COc1cc(O)c2c(=O)cc(-c3ccccc3)oc2c1)Nc1ccccc1 | 74.5% (inactive) |
| C=C(C)[C@@H]1CC[C@]2(COC(=O)c3cccnc3)CC[C@]3(C)[C@H](CC[C@@H]4[C@@]5(C)CCCN(C(=O)c6cccnc6)C(C)(C)[C@@H]5CC[C@]43C)[C@@H]12 | 11.6% (inactive) |
| COc1ccc(OC)c(Nc2nnc(-c3cc(OC)c(OC)c(OC)c3)o2)c1 | 95.5% (inactive) |
| COc1cccc(-c2nc(SCC(=O)Nc3ccc(C(=O)/C=C/c4ccc(OC)c(OC)c4)cc3)[nH]c(=O)c2C#N)c1 | 98.2% (inactive) |
| CCOc1nc(-c2ccccc2)cc2c(O)c(C(=O)N/N=C/c3ccc(O)cc3O)[nH]c(=O)c12 | 19.7% (inactive) |
| O=c1nc(-c2ccccc2)c2cc(-c3ccc(N4CCOCC4)cc3)ccc2[nH]1 | 63.5% (inactive) |
| CCCCC/C(C=C(C#N)C#N)=C/c1ccccc1 | 6.33% (active) |
| CC(=O)N1N=C(c2ccc(Nc3nc(Nc4ccc(F)cc4)nc(Nc4ccc(Cl)cc4)n3)cc2)CC1c1ccc(N(C)C)cc1 (configuration not stated) | 19% (inactive) |
| CCCCC1COc2cccc3c2N1C=C/C3=C\C(=O)n1ccc2ccccc21 (configuration not stated) | 58% (inactive) |
